Usually inhibition stands for the relative decrease from the control value, in per cent.

Assay [1] deals with Sphingosine kinase 1 (Homo sapiens) (UniProt Q9NYA1). To be noted: at 1 µM.
Assay [2] addresses T1, Sphingosine kinase 2 (Homo sapiens) (UniProt Q9NRA0).
T1 sequence (whole entry): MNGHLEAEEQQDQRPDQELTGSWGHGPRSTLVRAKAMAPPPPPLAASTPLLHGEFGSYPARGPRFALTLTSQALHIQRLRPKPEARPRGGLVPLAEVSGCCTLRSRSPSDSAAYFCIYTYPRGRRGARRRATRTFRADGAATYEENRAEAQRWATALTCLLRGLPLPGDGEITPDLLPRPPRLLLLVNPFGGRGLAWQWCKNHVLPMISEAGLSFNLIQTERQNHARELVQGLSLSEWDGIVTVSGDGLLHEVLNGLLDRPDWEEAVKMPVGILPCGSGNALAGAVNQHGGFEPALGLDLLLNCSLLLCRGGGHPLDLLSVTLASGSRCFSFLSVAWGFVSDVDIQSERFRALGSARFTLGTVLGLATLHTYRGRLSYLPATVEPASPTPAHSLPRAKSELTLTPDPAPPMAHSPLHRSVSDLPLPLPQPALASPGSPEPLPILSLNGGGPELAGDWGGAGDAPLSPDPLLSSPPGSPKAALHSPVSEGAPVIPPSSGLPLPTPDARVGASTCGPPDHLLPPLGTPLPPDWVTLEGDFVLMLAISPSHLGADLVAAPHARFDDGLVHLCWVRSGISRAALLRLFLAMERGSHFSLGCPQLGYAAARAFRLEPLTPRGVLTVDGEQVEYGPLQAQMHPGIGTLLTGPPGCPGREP
To be noted: at 0.1 µM.

In assay [3] the target is T1, Sphingosine kinase 2 (Homo sapiens). As to conditions: at 1 µM.
Assay [4] addresses Casein kinase II subunit alpha (Homo sapiens) (UniProt P68400). To be noted: at 0.1 µM.
Assay [5] shares this target. To be noted: at 1 µM.
The target in assay [6] is T2, Inhibitor of nuclear factor kappa-B kinase subunit alpha (Homo sapiens) (UniProt O15111).
T2 sequence (whole entry): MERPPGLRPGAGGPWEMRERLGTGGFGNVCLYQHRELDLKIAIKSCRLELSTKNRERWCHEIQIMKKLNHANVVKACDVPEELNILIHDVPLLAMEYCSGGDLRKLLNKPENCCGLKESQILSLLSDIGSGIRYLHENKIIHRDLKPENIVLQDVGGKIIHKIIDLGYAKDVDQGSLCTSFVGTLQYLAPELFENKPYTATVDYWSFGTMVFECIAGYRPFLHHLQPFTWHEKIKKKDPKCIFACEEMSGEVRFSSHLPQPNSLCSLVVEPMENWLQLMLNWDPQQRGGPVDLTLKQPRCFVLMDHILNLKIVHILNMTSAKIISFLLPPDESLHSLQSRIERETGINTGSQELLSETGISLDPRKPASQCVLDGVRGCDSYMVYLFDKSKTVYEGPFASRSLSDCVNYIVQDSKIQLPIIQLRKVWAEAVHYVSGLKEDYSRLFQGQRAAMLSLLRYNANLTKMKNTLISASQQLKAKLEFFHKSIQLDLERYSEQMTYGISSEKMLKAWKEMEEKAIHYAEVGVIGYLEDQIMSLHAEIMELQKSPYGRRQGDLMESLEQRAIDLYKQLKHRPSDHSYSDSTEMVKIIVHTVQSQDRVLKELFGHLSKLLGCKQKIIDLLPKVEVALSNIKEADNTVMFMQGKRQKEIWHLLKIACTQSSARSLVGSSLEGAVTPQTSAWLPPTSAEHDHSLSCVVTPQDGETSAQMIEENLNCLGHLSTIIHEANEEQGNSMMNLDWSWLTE
As to conditions: at 0.1 µM.

The target of assay [7] is T2, Inhibitor of nuclear factor kappa-B kinase subunit alpha (Homo sapiens). To be noted: at 1 µM.
The target in assay [8] is T3, Inhibitor of nuclear factor kappa-B kinase subunit beta (Homo sapiens) (UniProt O14920).
T3 sequence (whole entry): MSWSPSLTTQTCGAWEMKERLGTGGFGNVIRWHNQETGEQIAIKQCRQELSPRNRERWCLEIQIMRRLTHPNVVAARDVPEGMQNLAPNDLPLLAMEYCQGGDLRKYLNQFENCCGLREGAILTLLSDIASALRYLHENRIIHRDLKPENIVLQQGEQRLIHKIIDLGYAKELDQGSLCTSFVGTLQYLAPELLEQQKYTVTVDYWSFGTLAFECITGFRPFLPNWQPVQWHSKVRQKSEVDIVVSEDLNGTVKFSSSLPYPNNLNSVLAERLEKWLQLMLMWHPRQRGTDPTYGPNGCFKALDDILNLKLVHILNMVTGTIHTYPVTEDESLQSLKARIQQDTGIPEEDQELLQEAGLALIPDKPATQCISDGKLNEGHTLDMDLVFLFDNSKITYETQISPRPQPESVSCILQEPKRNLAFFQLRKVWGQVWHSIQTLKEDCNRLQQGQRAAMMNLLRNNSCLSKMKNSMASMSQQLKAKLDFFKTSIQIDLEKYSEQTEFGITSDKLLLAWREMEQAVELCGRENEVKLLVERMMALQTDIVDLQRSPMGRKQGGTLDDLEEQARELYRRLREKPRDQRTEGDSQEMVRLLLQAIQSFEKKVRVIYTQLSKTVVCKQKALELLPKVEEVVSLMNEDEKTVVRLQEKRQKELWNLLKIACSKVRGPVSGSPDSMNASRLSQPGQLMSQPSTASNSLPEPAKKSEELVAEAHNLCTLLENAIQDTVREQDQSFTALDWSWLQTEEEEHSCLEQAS
As to conditions: at 0.1 µM.

In assay [9] the target is T3, Inhibitor of nuclear factor kappa-B kinase subunit beta (Homo sapiens). As to conditions: at 1 µM.
In assay [10] the target is T4, Inhibitor of nuclear factor kappa-B kinase subunit epsilon (Homo sapiens) (UniProt Q14164).
T4 sequence (whole entry): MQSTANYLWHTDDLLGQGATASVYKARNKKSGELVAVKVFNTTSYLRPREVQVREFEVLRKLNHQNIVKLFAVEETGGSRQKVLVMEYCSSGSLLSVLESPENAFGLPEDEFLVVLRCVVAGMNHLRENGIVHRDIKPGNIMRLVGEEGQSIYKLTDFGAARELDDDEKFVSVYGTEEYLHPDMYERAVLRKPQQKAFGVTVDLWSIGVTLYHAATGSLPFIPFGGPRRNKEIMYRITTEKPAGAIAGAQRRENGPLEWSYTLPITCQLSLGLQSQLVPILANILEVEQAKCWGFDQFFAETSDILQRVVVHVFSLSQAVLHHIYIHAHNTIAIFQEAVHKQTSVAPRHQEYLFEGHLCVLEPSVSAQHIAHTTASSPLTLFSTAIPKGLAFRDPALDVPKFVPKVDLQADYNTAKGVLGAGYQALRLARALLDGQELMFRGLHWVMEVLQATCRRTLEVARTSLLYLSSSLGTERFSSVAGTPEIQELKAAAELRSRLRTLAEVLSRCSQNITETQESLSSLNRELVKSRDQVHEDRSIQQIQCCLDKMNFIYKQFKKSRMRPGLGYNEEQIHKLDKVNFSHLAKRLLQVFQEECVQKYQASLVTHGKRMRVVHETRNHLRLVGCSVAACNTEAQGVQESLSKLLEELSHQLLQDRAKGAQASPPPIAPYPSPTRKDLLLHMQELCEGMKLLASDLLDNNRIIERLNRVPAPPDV
As to conditions: at 0.1 µM.

Assay [11] deals with T4, Inhibitor of nuclear factor kappa-B kinase subunit epsilon (Homo sapiens). As to conditions: at 1 µM.
Assay [12] addresses T5, Serine/threonine-protein kinase Nek1 (Homo sapiens) (UniProt Q96PY6).
T5 sequence (whole entry): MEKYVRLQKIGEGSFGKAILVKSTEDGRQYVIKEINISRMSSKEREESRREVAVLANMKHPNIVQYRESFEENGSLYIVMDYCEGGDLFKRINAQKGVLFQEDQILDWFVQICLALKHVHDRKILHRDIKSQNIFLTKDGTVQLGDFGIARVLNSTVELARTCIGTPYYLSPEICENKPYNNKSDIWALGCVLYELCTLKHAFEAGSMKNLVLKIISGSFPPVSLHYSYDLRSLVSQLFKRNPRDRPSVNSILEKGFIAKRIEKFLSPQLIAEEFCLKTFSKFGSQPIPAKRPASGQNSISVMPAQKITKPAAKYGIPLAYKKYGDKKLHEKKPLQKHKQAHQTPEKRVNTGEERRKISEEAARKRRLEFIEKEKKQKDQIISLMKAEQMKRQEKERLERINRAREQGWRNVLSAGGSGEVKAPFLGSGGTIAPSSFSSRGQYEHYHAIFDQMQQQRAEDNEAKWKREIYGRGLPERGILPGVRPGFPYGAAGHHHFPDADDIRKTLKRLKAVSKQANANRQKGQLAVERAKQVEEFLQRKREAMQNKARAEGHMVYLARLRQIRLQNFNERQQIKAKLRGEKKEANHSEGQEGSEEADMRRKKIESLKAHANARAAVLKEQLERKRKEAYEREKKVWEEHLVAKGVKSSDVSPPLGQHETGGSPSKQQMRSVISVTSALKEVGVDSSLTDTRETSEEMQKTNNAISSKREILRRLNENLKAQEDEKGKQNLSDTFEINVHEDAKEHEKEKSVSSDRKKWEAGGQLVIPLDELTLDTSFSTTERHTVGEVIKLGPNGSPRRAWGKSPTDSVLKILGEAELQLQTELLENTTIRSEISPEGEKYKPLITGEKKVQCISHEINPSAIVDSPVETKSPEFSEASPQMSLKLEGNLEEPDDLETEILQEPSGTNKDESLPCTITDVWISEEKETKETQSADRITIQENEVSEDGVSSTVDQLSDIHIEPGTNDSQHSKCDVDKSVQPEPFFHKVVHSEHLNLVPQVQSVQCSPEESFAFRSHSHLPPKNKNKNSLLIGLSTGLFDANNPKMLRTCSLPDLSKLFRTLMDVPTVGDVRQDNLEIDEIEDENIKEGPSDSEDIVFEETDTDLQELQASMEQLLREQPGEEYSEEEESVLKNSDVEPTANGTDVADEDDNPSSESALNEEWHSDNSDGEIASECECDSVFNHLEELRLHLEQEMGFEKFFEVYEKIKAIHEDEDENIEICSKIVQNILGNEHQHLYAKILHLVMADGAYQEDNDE
To be noted: at 0.1 µM.

The target of assay [13] is T5, Serine/threonine-protein kinase Nek1 (Homo sapiens). As to conditions: at 1 µM.
Assay [14] has as its target T6, Serine/threonine-protein kinase Nek2 (Homo sapiens) (UniProt P51955).
T6 sequence (whole entry): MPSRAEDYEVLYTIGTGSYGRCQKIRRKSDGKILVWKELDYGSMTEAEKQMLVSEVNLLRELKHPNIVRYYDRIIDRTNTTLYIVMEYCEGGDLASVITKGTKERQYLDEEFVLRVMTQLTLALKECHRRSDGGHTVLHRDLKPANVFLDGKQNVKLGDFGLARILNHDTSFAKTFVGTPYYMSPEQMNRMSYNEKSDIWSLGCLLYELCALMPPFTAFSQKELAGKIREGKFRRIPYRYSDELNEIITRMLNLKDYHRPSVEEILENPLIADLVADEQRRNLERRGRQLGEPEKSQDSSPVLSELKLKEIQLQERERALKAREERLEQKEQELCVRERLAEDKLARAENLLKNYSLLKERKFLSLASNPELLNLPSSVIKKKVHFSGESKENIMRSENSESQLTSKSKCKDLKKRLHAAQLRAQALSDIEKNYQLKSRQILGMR
To be noted: at 0.1 µM.

Assay [15] addresses T6, Serine/threonine-protein kinase Nek2 (Homo sapiens). To be noted: at 1 µM.
Assay [16] addresses Serine/threonine-protein kinase Nek6 (Homo sapiens) (UniProt Q9HC98). To be noted: at 0.1 µM.
Assay [17] has the same target. To be noted: at 1 µM.
The target of assay [18] is Serine/threonine-protein kinase Nek7 (Homo sapiens) (UniProt Q8TDX7). To be noted: at 0.1 µM.
Chain of Serine/threonine-protein kinase Nek7 (Homo sapiens) (Q8TDX7 whole entry, looked up): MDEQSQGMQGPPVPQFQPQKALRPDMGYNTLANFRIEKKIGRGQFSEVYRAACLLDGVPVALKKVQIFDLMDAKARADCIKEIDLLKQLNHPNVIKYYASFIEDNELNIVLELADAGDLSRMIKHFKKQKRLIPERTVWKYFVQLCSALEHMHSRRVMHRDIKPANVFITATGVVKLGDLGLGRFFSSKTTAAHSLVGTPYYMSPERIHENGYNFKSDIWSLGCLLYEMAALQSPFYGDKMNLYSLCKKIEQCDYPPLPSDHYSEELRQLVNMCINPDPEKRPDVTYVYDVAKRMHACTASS
Assay [19] shares this target. To be noted: at 1 µM.
The target in assay [20] is T7, Serine/threonine-protein kinase Nek9 (Homo sapiens) (UniProt Q8TD19).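 Further: reported value is the mean percent inhibition of NEK9.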
T7 sequence (whole entry): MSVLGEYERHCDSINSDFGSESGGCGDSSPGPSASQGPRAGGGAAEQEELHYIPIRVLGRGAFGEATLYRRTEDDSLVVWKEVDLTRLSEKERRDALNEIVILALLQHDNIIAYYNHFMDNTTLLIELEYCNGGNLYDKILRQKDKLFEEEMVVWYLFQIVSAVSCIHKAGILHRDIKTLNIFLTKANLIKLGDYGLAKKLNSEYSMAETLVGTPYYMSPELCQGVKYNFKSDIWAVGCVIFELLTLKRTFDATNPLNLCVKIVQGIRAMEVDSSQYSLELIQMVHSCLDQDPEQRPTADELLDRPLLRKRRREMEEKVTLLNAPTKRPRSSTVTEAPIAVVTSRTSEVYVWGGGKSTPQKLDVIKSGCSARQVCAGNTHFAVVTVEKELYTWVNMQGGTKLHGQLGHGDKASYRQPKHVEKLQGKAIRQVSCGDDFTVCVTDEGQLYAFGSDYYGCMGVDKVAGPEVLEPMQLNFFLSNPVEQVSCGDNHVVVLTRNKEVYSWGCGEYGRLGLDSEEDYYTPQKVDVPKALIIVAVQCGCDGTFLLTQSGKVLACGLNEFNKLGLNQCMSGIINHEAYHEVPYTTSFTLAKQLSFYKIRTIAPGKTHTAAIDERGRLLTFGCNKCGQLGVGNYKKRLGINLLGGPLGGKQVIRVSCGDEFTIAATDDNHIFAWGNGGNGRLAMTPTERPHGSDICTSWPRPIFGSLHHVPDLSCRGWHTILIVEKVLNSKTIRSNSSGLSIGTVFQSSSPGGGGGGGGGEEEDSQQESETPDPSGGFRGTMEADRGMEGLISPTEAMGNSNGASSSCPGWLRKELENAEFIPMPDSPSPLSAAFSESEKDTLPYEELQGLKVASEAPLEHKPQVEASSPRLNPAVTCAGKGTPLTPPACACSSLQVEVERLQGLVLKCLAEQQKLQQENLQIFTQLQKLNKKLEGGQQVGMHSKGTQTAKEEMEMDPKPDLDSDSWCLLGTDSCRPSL
As to conditions: at 0.1 µM.

SMILES strings stand for the structures.

Chain of Casein kinase II subunit alpha (Homo sapiens) (P68400 whole entry, looked up): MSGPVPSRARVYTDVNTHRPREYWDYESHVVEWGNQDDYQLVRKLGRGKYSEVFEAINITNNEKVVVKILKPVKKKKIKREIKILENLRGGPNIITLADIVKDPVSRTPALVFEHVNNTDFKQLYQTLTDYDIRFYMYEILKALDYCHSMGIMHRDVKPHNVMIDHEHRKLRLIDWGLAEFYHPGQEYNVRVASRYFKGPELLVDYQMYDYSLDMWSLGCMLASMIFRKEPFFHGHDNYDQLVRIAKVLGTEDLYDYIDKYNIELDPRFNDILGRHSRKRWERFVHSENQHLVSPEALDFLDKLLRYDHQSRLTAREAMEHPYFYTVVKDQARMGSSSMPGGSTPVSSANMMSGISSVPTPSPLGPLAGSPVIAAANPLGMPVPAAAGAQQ
Chain of Serine/threonine-protein kinase Nek6 (Homo sapiens) (Q9HC98 whole entry): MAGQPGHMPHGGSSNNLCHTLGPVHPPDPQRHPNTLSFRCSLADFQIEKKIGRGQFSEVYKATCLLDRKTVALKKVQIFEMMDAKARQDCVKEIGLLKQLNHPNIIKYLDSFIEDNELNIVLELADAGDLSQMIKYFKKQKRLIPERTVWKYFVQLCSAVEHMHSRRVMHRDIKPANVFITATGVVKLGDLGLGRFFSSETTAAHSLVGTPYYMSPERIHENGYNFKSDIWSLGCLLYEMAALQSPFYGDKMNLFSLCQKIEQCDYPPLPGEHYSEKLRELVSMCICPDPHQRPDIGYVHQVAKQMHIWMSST
Chain of Sphingosine kinase 1 (Homo sapiens) (Q9NYA1 whole entry): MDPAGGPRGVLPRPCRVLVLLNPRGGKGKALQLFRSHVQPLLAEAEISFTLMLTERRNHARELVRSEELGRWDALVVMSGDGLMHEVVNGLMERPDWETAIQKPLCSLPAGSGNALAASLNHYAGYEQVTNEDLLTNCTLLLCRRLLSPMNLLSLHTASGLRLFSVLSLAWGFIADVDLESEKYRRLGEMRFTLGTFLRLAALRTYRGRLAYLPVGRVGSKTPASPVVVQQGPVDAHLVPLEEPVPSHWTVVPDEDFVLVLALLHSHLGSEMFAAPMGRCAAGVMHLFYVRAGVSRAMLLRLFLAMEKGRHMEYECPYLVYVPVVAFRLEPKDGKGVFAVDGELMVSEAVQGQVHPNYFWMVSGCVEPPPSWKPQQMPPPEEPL

On to `Fc1ccc(-c2cc(-c3c[nH]nc3-c3ccccn3)ccn2)cc1`, for which the inhibition was -2.44% in assay [1]; -0.74% in assay [2]; -0.12% in [3]; 3.83% in assay [4]; 11.9% in assay [5]; 5.34% in [6]. The inhibition in [7] amounted to 3.99%; in assay [8] it was 5.76%; in [9], 9.85%; in assay [10] it was 8.65%; in assay [11], 7.34%; in assay [12] it was 2.81%. Moreover, the inhibition in [13] amounted to 0.44%; in [14] it was 4.38%; in assay [15], 3.61%; in assay [16], 4.06%; in assay [17] it was 7.77%; in assay [18], 6.08%. The inhibition in [19] was determined as 4.43%; in [20], 7.41%.

For the origin of these results see ChEMBL document CHEMBL1961873, “Compounds: GSK PKIS; Assays: Nanosyn kinase panel” (2012).
